This is a sample that favours compounds with a hit; in the whole collection about 2.8% have one here.
TGFb inhibitor: TGF-b pathway inhibition; HepG2 CAGA-GFP TGF-b/SMAD3 reporter, GFP fluorescence, 18 h; TGF-beta stimulated, 500 pg/mL final; Potency, µM (top dose mostly 46.1 µM), without a hit: at the highest dose activity, negative = inhibition, actives largely listed as inhibitors; 410,000 tested, 1.2% active; AID 588855; also: potency is read from the fitted curve at half-maximal effect; % is scaled to controls: 0 for no effect and ±100 for the full control effect; nearly all actives have a fitted effect of over 65% in size
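GFP signal (ex488/em500-530) from TGF-beta-stimulated HEPG2 CAGA-GFP cells, 500 pg/mL final, 18 h at 37 degrees C in DMEM plus 1% FBS, normalized to unstimulated and DMSO-stimulated controls.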
HepG2 viability: counter-screen for TGF-b inhibitors: cytotoxicity in HepG2 cells | HepG2 CAGA-GFP viability, ATP luminescence, 18 h | Potency, µM (doses to about 46.1 µM), for inactives: at the highest dose activity change, negative = cytotoxicity, usual class: cytotoxic | 410,000 tested, 0.76% active | AID 588856; also: potency is read from the fitted curve at half-maximal effect
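CellTiter-Glo luminescence gave cytotoxicity after 18 hours at 37 degrees C. The cells were HepG2 CAGA-GFP in 1% FBS DMEM, stimulated with 500 pg/mL TGF-beta after compound addition. %Activity was normalised to no-cell wells (complete cell-killing) and DMSO (no toxicity), and curves were fitted and classified.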
Six1-Eya2 blk: Six1/Eya2 interaction inhibition; AlphaScreen GST-Six1/His-Eya2 binding, biochemical; active compounds read low; activity change, % (concentration not given with the values); Q15475+O00167; 360,000 tested, 0.56% active; in the data active = activity change below about -65%; inconclusive = mostly about -30% to -63%; also: % is scaled to controls: 0 for no effect and ±100 for the full control effect
Target sequence (O00167 whole entry, looked up): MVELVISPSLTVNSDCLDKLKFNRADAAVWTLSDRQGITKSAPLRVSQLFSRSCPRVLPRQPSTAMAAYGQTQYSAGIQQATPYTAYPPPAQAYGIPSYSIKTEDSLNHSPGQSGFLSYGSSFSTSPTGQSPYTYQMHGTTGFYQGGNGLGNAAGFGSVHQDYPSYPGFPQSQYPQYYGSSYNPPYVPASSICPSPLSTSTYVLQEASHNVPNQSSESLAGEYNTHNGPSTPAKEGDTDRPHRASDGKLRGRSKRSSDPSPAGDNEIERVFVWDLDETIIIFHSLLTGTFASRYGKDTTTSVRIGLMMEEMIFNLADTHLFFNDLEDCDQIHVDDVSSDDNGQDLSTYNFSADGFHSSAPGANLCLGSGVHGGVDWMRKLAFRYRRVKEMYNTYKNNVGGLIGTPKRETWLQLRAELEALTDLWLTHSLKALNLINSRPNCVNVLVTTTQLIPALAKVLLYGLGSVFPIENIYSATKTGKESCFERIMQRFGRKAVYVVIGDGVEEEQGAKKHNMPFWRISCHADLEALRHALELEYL
Target sequence (Q15475 whole entry, looked up): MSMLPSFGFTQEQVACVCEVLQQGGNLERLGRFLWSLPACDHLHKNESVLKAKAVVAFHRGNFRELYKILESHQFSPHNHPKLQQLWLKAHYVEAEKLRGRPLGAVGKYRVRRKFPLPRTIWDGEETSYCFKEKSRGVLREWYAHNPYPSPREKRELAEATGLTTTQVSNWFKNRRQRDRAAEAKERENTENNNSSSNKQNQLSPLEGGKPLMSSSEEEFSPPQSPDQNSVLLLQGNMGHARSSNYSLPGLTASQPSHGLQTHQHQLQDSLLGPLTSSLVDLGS
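Compounds are tested against tagged Six1 and Eya2 proteins bridged by glutathione donor and nickel acceptor beads; after a one-hour incubation at 37 °C without light, AlphaScreen emission is recorded.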
S2 tox: cell viability loss in ATXN counter-screen; 400,000 tested, 0.49% active; Potency, µM (titrated, usually from 56.7 µM), usual class: cytotoxic; S2 cells (HEK-293 line with an ATXN2-luciferase reporter) viability, CellTiter-Fluor protease fluorescence, 24 h; AID 651635; also: potency is read from the fitted curve at half-maximal effect; nearly all actives have a fitted effect of over 40% in size
CtBP-E1A inh: blocks the CtBP interaction with E1A. AlphaScreen GST-E1A/His-CtBP binding, 1536-well; active compounds read low. activity change, % (no concentration beside the values). 340,000 tested, 0.49% active. AID 651724; in the data active = activity change below about -65%; inconclusive = mostly about -30% to -63%; also: % is scaled to controls: 0 for no effect and ±100 for the full control effect
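Homogeneous bead-based format: GST-tagged E1A captured on glutathione donor beads, His-tagged CtBP on nickel acceptor beads; compounds precede bead addition by 2 h at 37 °C.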
ATXN2 expr inh: ATXN2 expression inhibition; HEK-293 ATXN2-luciferase reporter, luminescence, 24 h; Potency, µM (doses to about 57 µM), for inactives: at the highest dose activity change, negative = inhibition, actives largely listed as inhibitors; 360,000 tested, 0.72% active; AID 1745845; also: potency is read from the fitted curve at half-maximal effect; % is scaled to controls: 0 for no effect and ±100 for the full control effect; nearly all actives have a fitted effect of over 55% in size
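qHTS (up to 57 uM final) was run with 24 h compound exposure of reporter cells at 37 °C. Each well was multiplexed: SteadyGlo luminescence measured ATXN2-luciferase expression after a fluorogenic Gly-Phe-AFC viability readout (25 uM final).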
* hit, by the source's call; i = inactive; ? = inconclusive; . = no result given; ! = a repeat was not active. Unless noted, calls follow the shape of the dose curve; as a rule, active = well fitted curve in the direction sought with a large enough effect; inconclusive = small, poorly fitted or top-dose-only effect, or another doubt; inactive = no such curve, though single readings can be large; an effect the other way counts as inactive or inconclusive.

SMILES	TGFb inhibitor	HepG2 viability	Six1-Eya2 blk	S2 tox	CtBP-E1A inh	ATXN2 expr inh
CCOC(=O)N1C(=O)[C@@](CC)(c2ccccc2)N1C(=O)OCC	?	-102.7%	1.4	31.6µM*	7.8	-35.3%
CN(C)CCCNC(=S)NCC(c1ccc(Cl)cc1Cl)c1c[nH]c2ccccc12 (configuration not stated)	?	-158.8%	12.1	?	-18.2	25.1µM*
CCOc1ccc(C(=O)Nc2ccc(S(=O)(=O)N3CCCCC3c3cccnc3)cc2)cc1 (configuration not stated)	?	-39.9%	.	?	.	17.8µM*
CC(C)(C)C1CCC(CN2C(Nc3ccccc3)=NC[C@@H]2Cc2ccccc2)CC1 (some centres not stated)	?	12.6µM*	-7.6	.	-6.1	?
Cc1ccc(CN2C(=O)C(O)(c3c[nH]c4ccccc34)c3cc(Cl)ccc32)cc1 (configuration not stated)	2.82µM*	12.6µM*	.	i	.	?
COc1ccc(CCC(=O)c2c(O)cc(O[C@@H]3O[C@H](CO)[C@@H](O)[C@H](O)[C@@H]3O[C@@H]3O[C@@H](C)[C@H](O)[C@@H](O)[C@@H]3O)cc2O)cc1O	.	.	.	.	.	-2.1%
COC(=O)[C@@H]1CCCN1C(=O)c1cnn(-c2nccc(-c3cc(C)sc3C)n2)c1C1CC1	.	.	.	i	.	.
COc1ccc(OCc2cccc(C(=O)Nn3cc([N+](=O)[O-])cn3)c2)cc1	-19.2%	-2.5%	-1.3	i	-2.0	1µM*
COc1ccc(Cl)cc1N1C(=O)[C@@H]2C[C@H]1CN2Cc1nc2ccccc2nc1C	.	.	.	i	.	.
O=C(CCNC(=O)C1CCN(S(=O)(=O)c2ccc(F)cc2)CC1)NCc1ccccn1	5.3%	6.9%	2.0	i	7.9	.
COc1cc2[nH]c(=S)nc(NCc3ccc(C)cc3)c2cc1OC	-4.3%	-18.4%	-74.4*	?	.	.
c1ccc2c(c1)CCc1ccccc1N2	.	.	.	i	.	-3.0%
Cc1ccc(OCC(=O)N/N=C/c2ccc([N+](=O)[O-])o2)cc1	10µM*	10µM*	-6.4	?	-26.0	?
CCOC(=O)C1=C(Cc2ccc(Cl)cc2)C(=O)c2ccccc2C1=O	?	11.2µM*	-15.3	.	-8.8	20µM*
Cc1ccc(C(C)(C)C)cc1S(=O)(=O)N1CC(=O)Nc2ccccc21	-7.6%	3.1%	-5.6	.	-27.6	-32.1%
O=c1[nH]c2ccc(Br)cc2o1	21.1%	9.1%	0.9	i	4.3	6.5%
Cc1ccc(NC(=O)CCC(=O)N/N=C/c2ccc(O)cc2O)cc1	0.0%	-18.0%	?	i	?	-16.4%
CC1CN(C(=O)COC(=O)c2ccc(N)c([N+](=O)[O-])c2)CC(C)O1 (configuration not stated)	3.7%	-74.1%	-2.7	?	-19.1	6.8%
COc1ccccc1C1CN(Cc2ccc(Sc3nncn3C)o2)Cc2ccccc2O1 (configuration not stated)	.	.	.	i	.	.
Cc1ccc(N2CC(C(=O)NCCS(=O)(=O)N3CCN(c4ccc(F)cc4)CC3)CC2=O)cc1 (configuration not stated)	17.2%	1µM*!	1.0	i	4.0	-6.1%
COc1ccccc1NC1=C(NC(C)=O)C(=O)c2ccccc2C1=O	14.1µM*	-108.6%	-4.5	i	1.0	-25.8%
CC(C)=CCc1cc([C@@H]2CC(=O)c3ccc(O)c(CC=C(C)C)c3O2)ccc1O	12.6µM*	-68.1%	-2.8	?	-0.6	?
Cn1cc(SCC(=O)Nc2nc3ccccc3s2)c2ccccc21	-24.0%	-40.1%	-13.5	i	-2.1	25.1µM*
CCOc1ccc(C(=O)c2cn(Cc3ccc(Cl)cc3)c3cc(OC)c(OC)cc3c2=O)cc1	?	-27.5%	.	15.8µM*	.	-6.8%
O=C(Cc1cccc(C(F)(F)F)c1)NCc1cccc(Cl)c1	0.0%	-6.1%	15.1	i	1.4	-9.2%
SMILES	TGFb inhibitor	HepG2 viability	Six1-Eya2 blk	S2 tox	CtBP-E1A inh	ATXN2 expr inh
O=C(C[n+]1cccc2cccc(O)c21)c1ccc(Br)cc1	-9.5%	-7.9%	.	.	.	.
O=C(CCS(=O)(=O)c1ccccc1)Nc1ccccn1	6.4%	-8.6%	9.3	i	4.0	3.0%
COc1ccccc1NC(=O)C1=C(C)Nc2nc3ccccc3n2C1c1cccc(OC)c1OC (configuration not stated)	9.4%	-6.7%	.	i	.	2.2%
CCCCCc1c(-c2ccccc2OC)ncn1CCc1ccccc1OC	.	.	-11.4	.	-1.4	-35.3%
COc1ccccc1CNS(=O)(=O)c1ccc(-c2cnc(C3CC3)o2)cc1	11.2µM*	28.7%	6.4	?	.	-30.1%
O=C1c2cccc(NCCCNCCO)c2C(=O)c2cccc(NCCCNCCO)c21	15.8µM*	-64.7%	-70.7*	.	-79.2*	13.4µM*
COc1cc(N2CCCC2)c(OC)cc1/C=C(/C#N)c1ccc(F)cc1	74.5%	-38.5%	-78.3*	i	?	-5.8%
COc1cc(/C=C2\SC(=S)N(NC(=O)c3cccnc3)C2=O)ccc1O	-9.3%	-10.3%	?	31.6µM*	.	.
COC(=O)c1cc(C(=O)OC)n(Cc2ccc(F)cc2)c1C	7.9%	-4.9%	-6.5	i	3.5	9.5%
Cc1cccc2nc(-c3cccnc3)c(Nc3ccc(C(C)C)cc3)n12	?	-33.3%	.	12.6µM*	.	15.8µM*
O=C(NC1=NCCS1)C1COc2ccccc2O1 (configuration not stated)	2.9%	-23.2%	0.6	i	5.9	2.51µM*
N#Cc1cccc(N2[C@@H](Cc3cc4ccccc4n3Cc3ccccc3)COC[C@H]2Cc2ccc3ccccc3c2)c1	3.2%	0.5%	-5.2	i	-2.1	2.9%
CCCSc1nnc2n(-c3cccc(C)c3)c(=O)c3c4c(sc3n12)CCCC4	19.4%	-1.5%	.	?	.	-8.6%
